Where “and” joins values, the source holds several entries; their conditions need not be identical. Equal entries are not always repeated. Records with an inconclusive call do not appear. Entries that show only a call come without a potency. Some structures have more than one record in an assay (separate samples or runs), and their calls can disagree. Calls of active or inactive are those of the source. Unless noted, calls follow the shape of the full dose curve.
Tests used:
[1] = Nuclear factor erythroid 2-related factor 2/antioxidant responsive element (Nrf2/ARE) small molecule agonists: qHTS cell viability counter screen in human keratinocytes (AID 1919968; active = well fitted curve in the direction sought with a large enough effect in the repeat runs; an effect the other way counts as inactive or inconclusive; also: nearly all actives have a fitted effect of over 55% in size; also: potency is read from the fitted curve at half-maximal effect)
Method in brief: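 HaCaT ARE reporter line, 1,500 cells/well; 5 h settle, 37 C/5% CO2; cpd in DMSO pinned; 23 h exposure; CellTiter-Fluor, 1 h; fluorescence.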

[2] = Nuclear factor erythroid 2-related factor 2/antioxidant responsive element (Nrf2/ARE) small molecule agonists: luciferase reporter gene qHTS assay in human keratinocytes (AID 1919969); also: nearly all actives have a fitted effect of over 35% in size; also: potency is read from the fitted curve at half-maximal effect
[3] = target: Gonadotropin-releasing hormone receptor (Homo sapiens) (UniProt P30968); assay: Human gonadotropin-releasing hormone receptor (GnRHR) small molecule agonists, calcium flux assay in GnRHR-HEK293 cells (AID 1920063); also: nearly all actives have a fitted effect of over 35% in size
Chain of Gonadotropin-releasing hormone receptor (Homo sapiens) (P30968 whole entry, looked up): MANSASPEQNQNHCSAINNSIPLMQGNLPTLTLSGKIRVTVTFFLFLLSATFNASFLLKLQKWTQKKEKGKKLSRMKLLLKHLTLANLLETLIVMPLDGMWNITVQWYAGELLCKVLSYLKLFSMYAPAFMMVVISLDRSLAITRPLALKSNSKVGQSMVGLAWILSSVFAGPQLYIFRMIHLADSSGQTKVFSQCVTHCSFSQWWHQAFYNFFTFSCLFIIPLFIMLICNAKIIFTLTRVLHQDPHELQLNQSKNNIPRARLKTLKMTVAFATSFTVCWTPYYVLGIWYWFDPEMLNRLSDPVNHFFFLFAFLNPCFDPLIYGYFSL
Method in brief: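 GnRHR-HEK293, 1500 cells/well, 18 h 37 C/5% CO2; Ca dye 1 h 37 C; cpd pinned (DMSO), agonist mode; kinetic FL 480/540, 3 min, 1 s reads; 15 conc, n=3.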

[4] = target: KiSS-1 receptor (Homo sapiens) (UniProt Q969F8); assay: Human kisspeptin (KISS1R) small molecule agonists, calcium flux assay in KISS1R-HEK293 cells (AID 1920064; active = well fitted curve in the direction sought with a large enough effect in the repeat runs; an effect the other way counts as inactive or inconclusive)
Chain of KiSS-1 receptor (Homo sapiens) (Q969F8 whole entry, looked up): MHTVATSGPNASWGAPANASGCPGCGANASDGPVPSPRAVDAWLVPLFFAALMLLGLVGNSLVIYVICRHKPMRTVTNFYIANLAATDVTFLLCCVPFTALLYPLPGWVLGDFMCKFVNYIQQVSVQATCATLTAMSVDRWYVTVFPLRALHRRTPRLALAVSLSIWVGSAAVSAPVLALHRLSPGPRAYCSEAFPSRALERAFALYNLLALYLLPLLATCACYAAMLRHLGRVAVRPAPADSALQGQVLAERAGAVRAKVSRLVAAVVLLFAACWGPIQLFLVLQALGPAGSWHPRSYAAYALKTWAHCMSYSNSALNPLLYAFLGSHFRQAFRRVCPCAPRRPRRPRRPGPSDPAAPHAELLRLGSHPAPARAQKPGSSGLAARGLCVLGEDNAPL
Method in brief: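 Stable human KISS1R HEK293 line; 18 h plating, 37 C/5% CO2; calcium dye 1 h 37 C; compound pin transfer; kinetic fluorescence Ex/Em 480/540, 3 min.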

[5] = G protein-coupled receptor (GPCR) small molecule agonists, calcium flux assay: HEK293 wild type cell line counter screen (AID 1920065)
Method in brief: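 Kinetic fluorescence at Ex/Em 480/540, recorded every second over 3 min, served as the read-out after compound addition. Each compound was tested at 15 concentrations in triplicate on cells pre-loaded with calcium dye for 1 h.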

[6] = p53 small molecule agonists, cell-based qHTS assay with human liver microsomes (AID 1963577);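 also: p53 response element beta-lactamase reporter cells with liver microsomes plus NADPH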
Method in brief: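 With metabolic activation: human liver microsomes (0.5 mg/mL final) plus NADPH (0.5 mg/mL final) added alongside compounds to p53RE-bla cells; 16 h 37 C exposure; beta-lactamase read by LiveBLAzer fluorescence.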

[7] = p53 small molecule agonists, cell-based qHTS assay with rat liver microsomes (AID 1963578)
Method in brief: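 Metabolic activation by rat liver microsomes and NADPH, each 0.5 mg/mL final, added right after compounds to p53RE-bla reporter cells (4,000/well, plated 5 h earlier). 16 h at 37 C, then LiveBLAzer substrate for 2 h at room temperature in the dark; fluorescence read-out.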

[8] = p53 small molecule agonists, cell-based qHTS assay with human liver microsomes: qHTS cell viability counter screen (AID 1963579); also: nearly all actives have a fitted effect of over 45% in size
Method in brief: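 Metabolic activation used human liver microsomes and NADPH, both 0.5 mg/mL final, over 16 hours at 37 C on p53RE-bla cells (4,000/well). Cytotoxicity measured by CellTiter-Glo luminescence, 30 min at room temperature.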

[9] = p53 small molecule agonists, cell-based qHTS assay with rat liver microsomes: qHTS cell viability counter screen (AID 1963580); also: nearly all actives have a fitted effect of over 45% in size
Method in brief: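 p53RE-bla HCT-116 cells (4,000/well) rested 5 h at 37 C, then given Tox21 compounds in DMSO with rat liver microsomes (0.5 mg/mL final) plus NADPH (0.5 mg/mL final) for 16 h at 37 C. Viability read by CellTiter-Glo luminescence after 30 min at room temperature.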

[10] = p53 small molecule agonists, cell-based qHTS assay: qHTS cell viability counter screen (AID 1963581); also: nearly all actives have a fitted effect of over 45% in size
Method in brief: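 HCT-116 p53RE-bla cells, 4,000/well, plated 5 h before compound pin transfer; 16 h at 37 C; bla substrate 2 h RT; then CellTiter-Glo, 30 min RT, luminescence.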

[11] = p53 small molecule agonists, cell-based qHTS assay (AID 1963582; active = well fitted activation curve with a large enough effect in the signal ratio in the repeat runs, not every such curve was filed as active; the % refers to the signal ratio)
Method in brief: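 Reporter line: p53RE-bla. Pre-incubation 5 h, 37 C, 5% CO2; compound (DMSO, pin tool) 16 h, 37 C; B/G FRET substrate 2 h RT; fluorescence intensity read.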

[12] = target: 5-hydroxytryptamine receptor 2A (Homo sapiens) (UniProt P28223); assay: 5-hydroxytryptamine receptor 2A (HTR2A) small molecule antagonists, cell-based qHTS assay (AID 1963586); also: nearly all actives have a fitted effect of over 45% in size
Chain of 5-hydroxytryptamine receptor 2A (Homo sapiens) (P28223 whole entry, looked up): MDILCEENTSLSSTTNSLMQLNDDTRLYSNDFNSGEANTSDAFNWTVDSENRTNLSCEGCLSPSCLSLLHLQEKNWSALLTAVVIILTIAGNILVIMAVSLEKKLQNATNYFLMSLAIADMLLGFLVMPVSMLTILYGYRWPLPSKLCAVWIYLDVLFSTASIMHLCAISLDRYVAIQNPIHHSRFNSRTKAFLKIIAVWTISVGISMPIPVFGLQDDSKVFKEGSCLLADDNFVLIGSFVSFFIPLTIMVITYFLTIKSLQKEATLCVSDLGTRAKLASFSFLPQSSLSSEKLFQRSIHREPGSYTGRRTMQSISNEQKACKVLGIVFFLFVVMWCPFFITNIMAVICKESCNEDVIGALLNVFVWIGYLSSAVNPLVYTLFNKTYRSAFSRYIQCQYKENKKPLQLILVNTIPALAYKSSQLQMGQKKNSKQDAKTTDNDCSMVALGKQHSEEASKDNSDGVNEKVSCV
Method in brief: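 Antagonist-mode intracellular calcium assay: DOI (4 nM) added after 5 min compound pre-incubation at room temperature to dye-loaded HTR2A-CHO cells. Fluorescence followed for 3 min, sampled every second.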

[13] = target: Muscarinic acetylcholine receptor M1 (Homo sapiens) (UniProt P11229); assay: Cholinergic receptor muscarinic 1 (CHRM1) small molecule agonists, cell-based qHTS assay (AID 1963589); also: nearly all actives have a fitted effect of over 35% in size
Chain of Muscarinic acetylcholine receptor M1 (Homo sapiens) (P11229 whole entry, looked up): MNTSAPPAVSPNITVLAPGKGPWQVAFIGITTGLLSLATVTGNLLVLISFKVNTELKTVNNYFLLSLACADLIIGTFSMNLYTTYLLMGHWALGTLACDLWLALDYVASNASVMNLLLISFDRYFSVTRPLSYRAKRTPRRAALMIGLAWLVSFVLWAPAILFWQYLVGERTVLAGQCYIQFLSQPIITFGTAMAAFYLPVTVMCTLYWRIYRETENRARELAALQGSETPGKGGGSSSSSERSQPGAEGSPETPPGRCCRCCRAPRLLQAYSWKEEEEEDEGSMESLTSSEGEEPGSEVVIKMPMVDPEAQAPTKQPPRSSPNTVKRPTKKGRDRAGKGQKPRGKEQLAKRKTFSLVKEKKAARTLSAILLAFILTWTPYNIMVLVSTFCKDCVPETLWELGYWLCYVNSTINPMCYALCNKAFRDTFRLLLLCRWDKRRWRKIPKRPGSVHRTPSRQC
Method in brief: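 Human M1 in stable CHO line; 18 h plating, 1 h dye load 37 C; cpd added (agonist mode); Ca2+ fluorescence kinetic read, 1 s intervals; 15 conc, 3 runs.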

[14] = cAMP Responsive Elements (CRE) small molecule agonists, cell-based qHTS assay (AID 1963590)
Method in brief: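 HEK 293T CRE-bla, 2,000 cells/well, 18 h preincubation 37 C/5% CO2; cpds (DMSO) pinned, 3 h; LiveBLAzer B/G FRET substrate, 2 h RT.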

[15] = cAMP Responsive Elements (CRE) small molecule antagonists, cell-based qHTS assay (AID 1963591; active = well fitted inhibition curve with a large enough effect in the signal ratio in the repeat runs, not every such curve was filed as active; the % refers to the signal ratio)
Method in brief: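 Beta-lactamase reporter read by FRET substrate (LiveBLAzer B/G) after 2 h at room temperature. CRE-bla HEK293T cells had received compound plus 0.25 uM (final) NKH477 for 3 h at 37 °C.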

[16] = target: Beta-2 adrenergic receptor (Homo sapiens) (UniProt P07550); assay: Adrenergic beta2 receptor (ADRB2) small molecule antagonists, cell-based qHTS assay (AID 1963592); also: series mostly up to about 92 µM; nearly all actives have a fitted effect of over 50% in size
Chain of Beta-2 adrenergic receptor (Homo sapiens) (P07550 whole entry, looked up): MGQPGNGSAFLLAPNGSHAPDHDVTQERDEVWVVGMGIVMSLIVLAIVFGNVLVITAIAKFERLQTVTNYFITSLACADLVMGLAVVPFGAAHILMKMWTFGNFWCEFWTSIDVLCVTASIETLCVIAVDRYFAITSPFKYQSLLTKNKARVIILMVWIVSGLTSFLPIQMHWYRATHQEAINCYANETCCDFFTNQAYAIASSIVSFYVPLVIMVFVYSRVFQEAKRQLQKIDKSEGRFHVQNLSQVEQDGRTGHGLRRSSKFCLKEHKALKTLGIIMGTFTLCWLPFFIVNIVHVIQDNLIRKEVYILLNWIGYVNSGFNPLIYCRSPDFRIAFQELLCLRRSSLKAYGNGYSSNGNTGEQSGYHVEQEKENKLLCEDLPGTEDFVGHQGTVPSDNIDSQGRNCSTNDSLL
Method in brief: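 Cells (CHO, stable ADRB2 overexpression) incubated 18-20hr at 37C; compounds added from DMSO; agonist mix (1nM isoproterenol, 100uM IBMX, 25uM Ro-20-1724) added; 0.5hr RT; d2-cAMP and anti-cAMP-cryptate added; 1hr RT; 665/615 nm read.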

[17] = target: Beta-2 adrenergic receptor (Homo sapiens) (UniProt P07550); assay: Adrenergic beta2 receptor (ADRB2) small molecule agonists, cell-based qHTS assay (AID 1963593);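 also: CHO cells stably overexpressing human ADRB2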
Method in brief: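 CHO cells stably over-expressing ADRB2 were plated overnight at 37C, then dosed with compounds plus a stimulation mix containing 100uM IBMX and 25uM Ro-20-1724 for 0.5hr at room temperature. cAMP was measured by HTRF competition, 1hr.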

[18] = target: D(2) dopamine receptor (Homo sapiens) (UniProt P14416); assay: Dopamine D2 receptor (DRD2) small molecule agonists, cell-based qHTS assay (AID 1963594); also: nearly all actives have a fitted effect of over 35% in size; also: potency is read from the fitted curve at half-maximal effect
Chain of D(2) dopamine receptor (Homo sapiens) (P14416 whole entry, looked up): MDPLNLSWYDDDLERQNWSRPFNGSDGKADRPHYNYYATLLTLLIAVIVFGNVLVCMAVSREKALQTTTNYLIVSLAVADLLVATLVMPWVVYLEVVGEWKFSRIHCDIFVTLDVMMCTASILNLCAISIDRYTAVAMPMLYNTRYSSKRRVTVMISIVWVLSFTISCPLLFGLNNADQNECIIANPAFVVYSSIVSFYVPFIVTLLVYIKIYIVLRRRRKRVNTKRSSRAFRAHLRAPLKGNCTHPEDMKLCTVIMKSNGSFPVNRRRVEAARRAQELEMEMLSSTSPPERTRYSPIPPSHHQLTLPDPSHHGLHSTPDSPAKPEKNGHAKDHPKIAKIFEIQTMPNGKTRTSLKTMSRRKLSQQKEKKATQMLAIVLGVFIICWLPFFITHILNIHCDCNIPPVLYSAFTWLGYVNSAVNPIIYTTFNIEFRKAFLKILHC
Method in brief: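 HEK293 cells stably expressing DRD2 were cultured 24 h at 37 C, then given Ro20-1724 (0.1 mM final) and compounds for 10 min at room temperature. NKH477 (200nM) was then added for 30 min. cAMP was read by HTRF.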

[19] = target: D(2) dopamine receptor (Homo sapiens) (UniProt P14416); assay: Dopamine D2 receptor (DRD2) small molecule antagonists, cell-based qHTS assay (AID 1963595; active = well fitted inhibition curve with a large enough effect in the signal ratio in the repeat runs, with a control signal flat; the % refers to the signal ratio)
Method in brief: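 DRD2-HEK293; 0.1 mM Ro20-1724; cpd 10 min RT; NKH477 200 nM + quinpirole 12 nM, 30 min RT; HTRF cAMP (cAMP-d2/anti-cAMP cryptate), 665/620 nm ratio after 1 h.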

[20] = target: 5-hydroxytryptamine receptor 2A (Homo sapiens) (UniProt P28223); assay: 5-hydroxytryptamine receptor 2A (HTR2A) small molecule agonists, cell-based qHTS assay (AID 1963587); also: nearly all actives have a fitted effect of over 30% in size
Method in brief: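 HTR2A-CHO cells, plated 18 h at 37 C/5% CO2, dye-loaded 1 h at 37 C; compounds in DMSO added by pin tool (agonist mode). Intracellular calcium flux read as kinetic fluorescence on FDSS over 2 min at 1 s intervals.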

Compound | Potency [1] | Potency [2] | Potency [3] | Potency [4] | Potency [5] | Potency [6] | Potency [7] | Potency [8] | Potency [9] | Potency [10] | Potency [11] | Potency [12] | Potency [13] | Potency [14] | Potency [15] | Potency [16] | Potency [17] | Potency [18] | Potency [19] | Potency [20]
NC(=O)NC1NC(=O)NC1=O (stereo not given) | inactive | inactive | inactive | inactive | inactive | inactive | inactive | inactive | inactive | inactive | inactive | inactive | inactive | inactive | inactive | inactive | inactive | inactive | inactive | 
COc1ccccc1[N+](=O)[O-] | inactive | inactive | inactive | inactive | inactive | inactive | inactive | inactive | inactive | inactive | inactive | inactive |  | inactive | inactive | inactive | inactive | inactive |  | inactive
Nc1cccc(N)c1 | inactive | inactive and 21.4 µM (active) | inactive | inactive | inactive | inactive | inactive | inactive | inactive | inactive | inactive | inactive |  | inactive | inactive |  |  | inactive |  | inactive
OCc1cccc(Oc2ccccc2)c1 | inactive | inactive | inactive | inactive | inactive | inactive | inactive | inactive | inactive | inactive | inactive | inactive | inactive | inactive | inactive | inactive | inactive | inactive | inactive | inactive
C=CCc1ccc(OC)c(OC)c1 | inactive | inactive | inactive | inactive | inactive | inactive | inactive | inactive | inactive | inactive | inactive | inactive | inactive | inactive | inactive | inactive |  | inactive | inactive | 
c1ccc(Nc2ccccc2)cc1 | inactive | 61.1 µM (active) and inactive | inactive | inactive | inactive | inactive | inactive | inactive | inactive | inactive | inactive | inactive | inactive |  |  | inactive |  | inactive | inactive | 
Cc1cc(C2(c3cc(C)c(O)cc3C)OS(=O)(=O)c3ccccc32)c(C)cc1O | 21.7 µM (active) and 19.3 µM (active) | inactive | inactive | inactive | inactive | inactive | inactive | inactive | inactive | inactive | inactive | inactive |  | inactive | inactive | inactive | inactive |  |  | inactive
CCC(=O)OC/C=C/c1ccccc1 | inactive | inactive | inactive | inactive | inactive | inactive | inactive | inactive | inactive | inactive | inactive | inactive |  | inactive | inactive | inactive | inactive | inactive | inactive | inactive
CC(C)=CCl | inactive | inactive | inactive | inactive | inactive | inactive | inactive | inactive | inactive | inactive | inactive | inactive |  | inactive | inactive | inactive |  | inactive | inactive | inactive
Cc1cccc(C)c1O | inactive | inactive | inactive | inactive | inactive | inactive | inactive | inactive | inactive | inactive | inactive | inactive |  |  | inactive | inactive |  | inactive | inactive | 
Oc1ccc(O)cc1 | inactive | 60.8 µM (active) and 61.1 µM (active) and 21.1 µM (active) | inactive | inactive | inactive | inactive | inactive | inactive | inactive | inactive | inactive | inactive | inactive |  |  | inactive | inactive |  | inactive | inactive
CC1(C)CC(N)CC(C)(CN)C1 (stereo not given) | inactive | inactive | inactive | inactive | inactive | inactive | inactive | inactive | inactive | inactive | inactive | inactive | inactive | inactive | inactive | inactive |  | inactive | inactive | inactive
CC(C)CC(C)CC(O)CC(C)C (stereo not given) | inactive | inactive | inactive | inactive | inactive | inactive | inactive | inactive | inactive | inactive | inactive | inactive |  | inactive | inactive | inactive | inactive | 1.8 nM (active) and inactive | inactive | inactive
CCCCC/C(C=O)=C\c1ccccc1 | inactive | inactive | inactive | inactive | inactive | inactive | inactive | inactive | inactive | inactive | inactive | inactive | inactive | inactive | inactive | inactive | inactive | inactive | inactive | 
O=CCc1ccccc1 | inactive | inactive | inactive | inactive | inactive | inactive | inactive | inactive | inactive | inactive | inactive |  | inactive | inactive | inactive | inactive | inactive | inactive | inactive | inactive

From PubChem BioAssay (Tox21)
